Rows were chosen to be rich in hits. Some 7.5% of all compounds tested hit in one or more screens of this group.
ELG1 genotox: qHTS screen for small molecules that induce genotoxicity in human embryonic kidney (HEK293T) cells expressing luciferase-tagged ELG1. HEK293T ELG1-luciferase reporter, luminescence, 16 h. Potency, µM (doses to about 46 µM), for the others: at the top dose activity change, positive = activation, actives largely listed as activators. hit rate 1.3% among 330,000; note: % of control where 0% means no effect; nearly all actives have a fitted effect of over 60% in size
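Quantitative HTS format in 1536-well plates. HEK293T ELG1-luciferase reporter cells receive test compound and are incubated 16 hr at 37 °C, 5% CO2; ONE-Glo added, 30 min room temperature, then luminescence read.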
KinaseGlo FLuc: Counterscreen for Luciferase (Kinase-Glo TM) Inhibition. Luciferin 4-monooxygenase (Photuris pensylvanica), Q27757. Potency, µM (series often up to 38.3 µM), for inactives: at the highest dose activity change, negative = inhibition, most hits filed as inhibitors. AID 1379, 2008. Kinase-Glo luciferase, ATP luminescence, 8 min. hit rate 0.28% among 200,000; note: % is set by controls: 0 for no effect and ±100 for the full control effect; nearly all actives have a fitted effect of over 60% in size
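Recombinant Kinase-Glo luciferase, 10 uM ATP (linear range), luciferin; imidazole pH 7.2 / KCl / MgCl2 / Tween / BSA buffer; 8 min RT; luminescence.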
SMN2 splice enh: qHTS Assay for Enhancers of SMN2 Splice Variant Expression | hit rate 2.8% among 210,000 | Potency, µM (highest dose often 46.1 µM), for the others: at the highest dose activity change, positive = activation, most hits filed as activators | HEK293 SMN2-luciferase splicing reporter, luminescence, 30-36 h; note: % of control where 0% means no effect; nearly all actives have a fitted effect of over 55% in size
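HEK293 cells carry an SMN2 minigene-luciferase reporter in which exon 7 inclusion puts luciferase in frame. Cells were seeded at 2000 cells/well, attached for 10-12 hours, then exposed to compounds for 30-36 hours at 37C before ONE-Glo luminescence.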
NPC1 prom act: qHTS Assay for NPC1 Promoter Activators; Huh7 NPC1 promoter luciferase reporter, 24 h; Potency, µM (top dose mostly 9.22 µM), for inactives: top-dose activation, actives largely listed as activators; hit rate 2.4% among 320,000; note: % of control where 0% means no effect; nearly all actives have a fitted effect of over 60% in size
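Luminescence read-out of NPC1 promoter-driven luciferase in stably transfected Huh7 cells; compounds delivered in DMSO and left 24 h at 37C, 5% CO2, qHTS titration format.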
Rab9 prom act: qHTS Assay for Rab9 Promoter Activators. hit rate 2.8% among 320,000. Potency, µM (top dose mostly 9.22 µM), without a hit: at the highest dose activation, negative = inhibition, actives largely listed as activators. Huh7 Rab9 promoter-luciferase reporter, luminescence, 24 h. AID 485297, 2010; note: % of control where 0% means no effect; nearly all actives have a fitted effect of over 60% in size
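Huh7 cells stably carrying Rab9 promoter–luciferase reporter, plated 1500 cells/well, compound added after 2 h and incubated 24 h at 37 °C; luciferase luminescence then read after 10 min with detection reagent.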
FLuc modulator: qHTS profiling assay for firefly luciferase inhibitor/activator using purifed enzyme and Km concentrations of substrates (counterscreen for miR-21 project); AID 588342, 2011; Luciferin 4-monooxygenase (Photinus pyralis), P08659; Potency, µM (highest dose often 57.5 µM), without a hit: top-dose activity change, negative = inhibition, actives largely listed as inhibitors; hit rate 6.9% among 360,000; purified FLuc, Km substrates, luminescence inhibition;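 note: plate controls were vehicle for no effect and reference inhibitor for full effect; nearly all actives have a fitted effect of over 55% in size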
Target sequence (P08659 whole entry, looked up): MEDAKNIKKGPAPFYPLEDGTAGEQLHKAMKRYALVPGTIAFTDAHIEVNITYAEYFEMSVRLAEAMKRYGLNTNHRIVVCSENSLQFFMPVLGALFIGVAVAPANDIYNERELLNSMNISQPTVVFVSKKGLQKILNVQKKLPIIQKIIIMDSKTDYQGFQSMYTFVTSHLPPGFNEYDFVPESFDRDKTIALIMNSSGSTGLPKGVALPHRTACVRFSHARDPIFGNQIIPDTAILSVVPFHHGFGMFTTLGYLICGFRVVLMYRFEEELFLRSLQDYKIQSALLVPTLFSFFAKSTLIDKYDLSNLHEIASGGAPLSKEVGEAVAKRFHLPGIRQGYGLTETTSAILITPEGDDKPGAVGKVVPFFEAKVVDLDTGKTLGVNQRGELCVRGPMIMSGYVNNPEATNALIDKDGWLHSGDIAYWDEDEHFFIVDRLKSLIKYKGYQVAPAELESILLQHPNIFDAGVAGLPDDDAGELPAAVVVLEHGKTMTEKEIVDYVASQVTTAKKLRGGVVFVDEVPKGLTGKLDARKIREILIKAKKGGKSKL
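Purified P. pyralis luciferase (10nM final) with 10uM D-luciferin and 10uM ATP (Km levels) in 50mM Tris acetate pH 7.5, 10mM Mg acetate, 0.01% Tween-20, 0.05% BSA; qHTS 6-point titration, ~60 µM downward; luminescence read.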
The depositor's hits bear a star; [ ] = dose if it differs, or a comment. Calls come from the whole dose curve; as a rule, active = well fitted curve in the direction sought with a large enough effect; inconclusive = small, poorly fitted or top-dose-only effect, or another doubt; inactive = no such curve, though single readings can be large; an effect the other way counts as inactive or inconclusive. Potency is the fitted concentration of half-maximal effect.

`O=C(N/N=C/c1cn(Cc2ccccc2)c2ccccc12)c1ccncc1` gave ELG1 genotox -5.0%, KinaseGlo FLuc -2.0%, SMN2 splice enh -71.1%, NPC1 prom act -7.7%, Rab9 prom act -9.0% and FLuc modulator inconclusive.
`Cc1ccc(-c2nsc(SCC(=O)NCC3CCCO3)n2)cc1` (stereo not given) gave ELG1 genotox -2.7%, KinaseGlo FLuc 0.0%, SMN2 splice enh -51.0%, NPC1 prom act 20.5%, Rab9 prom act 29.2% and FLuc modulator 16.9µM*.
Screening Cc1nc(SCC(=O)Nc2nccs2)c(C#N)c(C)c1C returned ELG1 genotox inconclusive, NPC1 prom act inconclusive, Rab9 prom act 0.562µM* and FLuc modulator 1.07µM*.
Screening COc1ccc(NC(C#N)c2ccc(OC)cc2)cc1 (stereo not given) returned ELG1 genotox inconclusive, KinaseGlo FLuc -0.7%, SMN2 splice enh -3.6%, NPC1 prom act -0.6%, Rab9 prom act 0.4% and FLuc modulator 3.01µM*.
CNC(=O)N(O)C1N(/N=C/c2cc(Br)ccc2O)C(=S)SC1(C)C (stereo not given) was read as ELG1 genotox 2.4%, NPC1 prom act 0.2%, Rab9 prom act -18.4% and FLuc modulator -6.9%.
For Cc1ccc(NC(=O)C2COc3ccccc3O2)nc1 (stereo not given) the results were ELG1 genotox 10µM*, KinaseGlo FLuc -5.9%, SMN2 splice enh -5.8%, NPC1 prom act 24.1%, Rab9 prom act 26.9% and FLuc modulator 13.5µM*.
Screening Cc1ccc(Cl)cc1N1CCN(C(=O)c2ccc3c(Cl)c4c(nc3c2)CCCC4)CC1 returned SMN2 splice enh -3.5% and FLuc modulator -0.2%.
For CC(=O)Nc1cccc(C(=O)OCC(=O)NC(=O)c2ccccc2)c1 the results were ELG1 genotox 1.8%, NPC1 prom act -0.9%, Rab9 prom act 0.3% and FLuc modulator -13.0%.
Cc1ccc2c(Cl)c(C(=O)NCC3CCCO3)sc2c1 (stereo not given) was read as ELG1 genotox inconclusive, KinaseGlo FLuc -4.1%, SMN2 splice enh 11.2µM*, NPC1 prom act 2µM*, Rab9 prom act 2.24µM* and FLuc modulator 5.36µM*.
For CC(C)C(=O)Nc1nnc2n1CCS2 the results were FLuc modulator -0.5%.
`COc1ccc2sc(NC(=O)NC(=O)c3c(Cl)cccc3Cl)nc2c1` gave ELG1 genotox 0.2%, NPC1 prom act 12.5%, Rab9 prom act -1.1% and FLuc modulator 19µM*.
COc1ccc(C2(c3ccc(OC)cc3)NC(=O)N(CC(=O)N(C)c3ccccc3)C2=O)cc1 was read as ELG1 genotox inconclusive, NPC1 prom act 3.55µM*, Rab9 prom act 2.24µM* and FLuc modulator 19µM*.
Screening O=C(Nc1ccc2c(c1)nc1n2CCN(C2CCCCC2)C1)c1ccco1 returned ELG1 genotox -1.9%, NPC1 prom act 14.0%, Rab9 prom act 16.9% and FLuc modulator -18.8%.
Screening Cc1c(NC(=O)C(C)OC(=O)/C=C/c2ccccc2)c(=O)n(-c2ccccc2)n1C (stereo not given) returned ELG1 genotox -2.9%, KinaseGlo FLuc 3.1%, SMN2 splice enh -12.9%, NPC1 prom act -6.9%, Rab9 prom act 2.7% and FLuc modulator 4.8%.
Screening CCC(C)(C)NC(=O)C(c1ccc(OC)cc1)N(Cc1cccs1)C(=O)CCC(=O)Nc1cc(C)on1 (stereo not given) returned ELG1 genotox -5.3%, KinaseGlo FLuc 0.3%, SMN2 splice enh -12.2%, NPC1 prom act -6.1%, Rab9 prom act 0.631µM* and FLuc modulator 2.4%.
`COc1cc(/C=C2\C(=N)N3N=C(S(C)(=O)=O)SC3=NC2=O)ccc1OC(=O)c1ccco1` gave ELG1 genotox -0.6%, NPC1 prom act 0.1%, Rab9 prom act 2.4% and FLuc modulator 19µM*.
For CC(=O)Nc1ccc(S(=O)(=O)Nc2cccc(-c3ccc(N4CCC(C)CC4)nn3)c2)cc1 the results were FLuc modulator 0.536µM*.
`Cc1csc(NC(=O)/C=C/c2ccco2)n1` gave ELG1 genotox inconclusive, KinaseGlo FLuc -3.2%, SMN2 splice enh 15.8µM*, NPC1 prom act 12.9%, Rab9 prom act 2.82µM* and FLuc modulator 6.75µM*.
`COc1ccc(CNc2nc3ccccc3n2C)c(O)c1` gave ELG1 genotox inconclusive, NPC1 prom act 2.51µM*, Rab9 prom act 3.16µM* and FLuc modulator 8.49µM*.
Cc1ccc(NC(=O)C2CCCN(S(=O)(=O)c3ccc4c(c3)CCCC(=O)N4)C2)cc1N(C)C (stereo not given) was read as FLuc modulator 4.2%.
`CC(C)(C)CC(=O)Nc1nnc(-c2cccs2)s1` gave ELG1 genotox 11.6%, KinaseGlo FLuc 3.2%, SMN2 splice enh 12.6µM*, NPC1 prom act 3.16µM*, Rab9 prom act 3.16µM* and FLuc modulator -18.4%.
`CCc1ccccc1` gave SMN2 splice enh -10.8%.
For CC(=O)n1cc(/C=N/NC(=O)c2ccc(Cl)cc2)c2ccccc21 the results were ELG1 genotox 7.6%, NPC1 prom act 29.0%, Rab9 prom act 22.9% and FLuc modulator 3.38µM*.
Cc1ccc(C(=O)c2cn(Cc3cccc(C)c3)c3nc(C)ccc3c2=O)cc1 was read as SMN2 splice enh 2.3% and FLuc modulator 1.6%.
For Cc1nn2c(=O)cc(COC(=O)c3cccc(NC(=O)COc4ccccc4C)c3)nc2s1 the results were FLuc modulator 23.9µM*.
`CC(=O)Nc1nc2c(s1)C(=O)NCCC2` gave ELG1 genotox -1.0%, KinaseGlo FLuc 0.3%, SMN2 splice enh 1.5%, NPC1 prom act -1.9%, Rab9 prom act -3.9% and FLuc modulator 1.7%.
COc1ccc(/C=N/NC(=O)c2ccn[nH]2)cc1CSc1ccccn1 was read as ELG1 genotox inconclusive, NPC1 prom act inconclusive, Rab9 prom act inconclusive and FLuc modulator 10.7µM*.
CN(C(=O)c1ccc2c(c1)N(Cc1ccc(F)cc1)C(=O)c1ccccc1S2(=O)=O)C1CCCCC1 was read as SMN2 splice enh -16.1% and FLuc modulator 0.3%.

Assay outcomes: PubChem, National Center for Advancing Translational Sciences (NCATS)
